Records with an inconclusive call do not appear. Calls of active or inactive are those of the source. The call rests on the fitted dose curve; in most records, active means well fitted cell-killing curve with a large enough effect; inconclusive means small, poorly fitted or top-dose-only effect, or effect the other way; inactive means no such curve, though single readings can be large or run the other way.
assay: Quantitative High-Throughput drug screen in 47 multiple myeloma cell lines against the NCATS MIPE library collection: UTMC2_PLB cell viability assay (AID 1919868); conditions: CellTiter-Glo ATP luminescence, 48 h; viability (% of DMSO control): at 45.8 µM (top of the series) unless noted; further: nearly all actives have a fitted effect of over 55% in size
Excerpt: PI: Beverly A. Mock Ph.D.
Laboratory of Cancer Biology and Genetics,
Center for Cancer Research, National Cancer Institute,
National Institute of Health, Bethesda, Maryland
Drug resistance and disease progression are common in multiple myeloma (MM) patients, underscoring the need for new therapeutic combinations. […] We hypothesized that effective combinations would reduce MYC expression and enhance p16 activity. […] These preclinical data identify potentially useful drug combinations for evaluation in drug-resistant MM and reveal potential mechanisms of combined drug sensitivity.
Described herein is the primary MIPE qHTS used to cherrypick compounds. Validated compounds were then further tested for potential synergistic activiy.
[1] Peat TJ, Gaikwad SM, Dubois W, Gyabaah-Kessie N, Zhang S, Gorjifard S, Phyo Z, Andres M, Hughitt VK, Simpson RM, Miller MA, Girvin AT, Taylor A, Williams D, D'Antonio N, Zhang Y, Rajagopalan A, Flietner E, Wilson K, Zhang X, Shinn P, Klumpp-Thomas C, McKnight C, Itkin Z, Chen L, Kazandijian D, Zhang J, Michalowski AM, Simmons JK, Keats J, Thomas CJ, Mock BA. Drug combinations identified by high-throughput screening promote cell cycle transition and upregulate Smad pathways in myeloma. Cancer Lett. 2023 Aug 1;568:216284. doi: 10.1016/j.canlet.2023.216284. Epub 2023 Jun 24. PMID: 37356470; PMCID: PMC10408729.
SEQUENCE No. (e.g., 1, 2, 3, etc.); […] (e.g., Cells, Incubation, Reagent, etc.); VALUE and DESCRIPTION.
1; Cells; 5 uL; white, solid bottom 1536-well Greiner assay plate.
2; Compounds; 23 nL; Kalypsis pin tool (Wako USA) equipped with a 1536-well pin head to transfer to the assay plates.
3; Incubation; 48 hours; 37C incubation.
4; Reagent;5uL; CellTiter Glo (Promega).
5; Detector; 425V; Luminescence; Viewlux PerkinElmer.
NOTES (numbers refer to Sequence numbers above)
1. The cell-based screening methods employed in this study were like those previously published. Briefly, the corresponding myeloma cell lines were screened in 1,536-well plates with 500 cells, 5-uL per well for inhibition of cell viability (assessed by measuring ATP levels with CellTiterGlo).
2. NCATS MIPE 4.0 library of approved and investigational drugs were added using the Kalypsis pin tool. Wells treated with DMSO only for 100% viability and media only for 0% viability were used as controls.
3. The assay plates were covered and incubated for 48 hours in a 37C, 5% CO2 incubator with controlled humidity.
4. After 48 hours, CellTilter-GloTM luminescent substrate mix (Promega) reagent was added to the assay plate and plates we incubated for 5 min at room temperature.
5. Signal was measured as median relative luminescence units on a ViewLux (PerkinElmer) multiplate reader.
[1] Heske CM, Davis MI, Baumgart JT, Wilson K, Gormally MV, Chen L, Zhang X, Ceribelli M, Duveau DY, Guha R, Ferrer M, Arnaldez FI, Ji J, Tran HL, Zhang Y, Mendoza A, Helman LJ, Thomas CJ. Matrix Screen Identifies Synergistic Combination of PARP Inhibitors and Nicotinamide Phosphoribosyltransferase (NAMPT) Inhibitors in Ewing Sarcoma. Clin Cancer Res. 2017 Dec 1;23(23):7301-7311. doi: 10.1158/1078-0432.CCR-17-1121. Epub 2017 Sep 12. PMID: 28899971; PMCID: PMC6636827.
Potency means the concentration at half of the fitted maximal effect.

| Structure (SMILES) | Potency |
| --- | --- |
| Cc1cc(C(=O)N2CCN(c3cccc(Cl)c3)CC2)n(-c2ccccc2)n1 | 0.833 µM (active) |
| Cc1cc(Nc2nc(N[C@@H](C)c3ccc(F)cc3)c(C#N)cc2F)n[nH]1 | 0.935 µM (active) |
| CCOc1ccccc1OCCNC(C)Cc1ccc(OC)c(S(N)(=O)=O)c1 (stereo not given) | inactive |
| CC(O)C1C(=O)N2C(C(=O)O)=C(SC3CNC(C(=O)N(C)C)C3)C(C)C12 (stereo not given) | inactive |
| O=C(CCCCCCNC(=O)c1cnc(N(c2ccccc2)c2ccccc2)nc1)NO | 7.43 µM (active) |
| Clc1cccc(-n2nnnc2NCc2ccccc2Oc2ccccn2)c1Cl | inactive |
| CCCn1c(=O)c2[nH]c(-c3cnn(Cc4cccc(C(F)(F)F)c4)c3)nc2n(CC)c1=O | inactive |
| COc1cc2ncnc(Nc3ccc(F)c(Cl)c3)c2cc1NC(=O)C=CCN1CCCCC1 | 10.5 µM (active) |
| COc1ccc(F)c(F)c1C(=O)c1cnc(NC2CCN(S(C)(=O)=O)CC2)nc1N | 2.35 µM (active) |
| Nc1ccc(S(=O)(=O)Nc2ncccn2)cc1 | inactive |
| Cc1ccc(C(=O)Nc2ccc(CN3CCN(C)CC3)c(C(F)(F)F)c2)cc1C#Cc1cnc2cccnn12 | 0.59 µM (active) |
| CC1COC2(CCN(c3nc(=O)c4cc(C(F)(F)F)cc([N+](=O)[O-])c4s3)CC2)O1 (stereo not given) | inactive |
| CCC1=C[C@@H]2CN(C1)Cc1c([nH]c3ccccc13)[C@@](C(=O)OC)(c1cc3c(cc1OC)N(C)[C@@H]1[C@@](O)(C(=O)OC)[C@H](OC(C)=O)[C@]4(CC)C=CCN5CC[C@]31[C@@H]54)C2 | 0.001 µM (active) |
| O=C(c1ccc(Nc2nccc(-c3cc4ccccc4s3)n2)cc1)N1CCC(N2CCCC2)CC1 | 6.62 µM (active) |
| Cc1c(C)n(Cc2ccc(-c3ccccc3C(=O)O)cc2)c2ccc(C(=O)N[C@@H](C)c3ccc([N+](=O)[O-])cc3)cc12 | 20.9 µM (active) |
| OCc1ccc(-c2ccc(-c3ccc(CO)s3)o2)s1 | 16.6 µM (active) |
| CC(C)c1cc(-c2n[nH]c(=O)n2-c2ccc3c(ccn3C)c2)c(O)cc1O | 0.0526 µM (active) |
| CCN(CC)CCCCNc1ncc2cc(-c3cc(OC)cc(OC)c3)c(NC(=O)NC(C)(C)C)nc2n1 | 16.6 µM (active) |
| C#Cc1cccc(Nc2ncnc3cc(OC)c(OCCCCCCC(=O)NO)cc23)c1 | 0.0187 µM (active) |
| NC1(Cc2ccc(Cl)cc2)CCN(c2ncnc3[nH]ccc23)CC1 | 0.264 µM (active) |

| Structure (SMILES) | Potency |
| --- | --- |
| CC(C)CC(=O)Nc1n[nH]c2c1CN(C(=O)C1CCN(C)CC1)C2(C)C | 2.35 µM (active) |
| CNC(=O)c1c(F)cccc1Nc1nc(Nc2cc3c(cc2OC)CCN3C(=O)CN(C)C)nc2[nH]ccc12 | 0.0935 µM (active) |
| CN[C@H]1CCc2cc(OC)c(OC)c(OC)c2-c2ccc(OC)c(=O)cc21 | 0.0093 µM (active) |
| COC(=O)c1ccc2c(C(=Nc3ccc(N(C)C(=O)CN4CCN(C)CC4)cc3)c3ccccc3)c(O)[nH]c2c1 | 6.62 µM (active) |
| COc1ccc(OC)c(-c2nnc3ccc(-c4ccc(OC)c(O[C@@H]5CCOC5)c4)nn23)c1 | 9.35 µM (active) |
| CNC(=O)c1ccccc1Nc1nc(Nc2ccc(N3CCOCC3)cc2OC)ncc1Cl | 0.209 µM (active) |
| CC[C@H]1CN2CCc3cc(OC)c(OC)cc3[C@H]2C[C@@H]1C[C@@H]1NCCc2cc(OC)c(OC)cc21 | 0.187 µM (active) |
| CC(C)C[C@H](NC(=O)CNC(=O)c1cc(Cl)ccc1Cl)B(O)O | 0.418 µM (active) |
| C=CC(=O)Nc1cccc(Oc2nc(Nc3ccc(N4CCN(C)CC4)cc3)ncc2Cl)c1 | 6.62 µM (active) |
| NC(=O)Nc1cc(-c2cccc(F)c2)sc1C(=O)N[C@H]1CCCNC1 | 0.105 µM (active) |
| COc1ccc(-n2nc(C(N)=O)c3c2C(=O)N(c2ccc(N4CCCCC4=O)cc2)CC3)cc1 | inactive |
| COc1ccc(C=Cc2cc(OC)c(OC)c(OC)c2)cc1O | inactive |
| CC(C)(C)c1cc(C(C)(C)C)c(NC(=O)c2c[nH]c3ccccc3c2=O)cc1O | inactive |
| CC1(O)CC(c2nc(-c3ccc4ccc(-c5ccccc5)nc4c3)c3c(N)nccn23)C1 (stereo not given) | 0.166 µM (active) |
| C1=CCOCc2cc(ccc2OCCN2CCCC2)Nc2nccc(n2)-c2cccc(c2)OCC1 | 1.48 µM (active) |
| O=C(Nc1cc(C(F)(F)F)cc(C(F)(F)F)c1)c1cc(Cl)ccc1O | 0.743 µM (active) |
| Cc1cc(Nc2cc(CN3CCOCC3)c3nc(C)c(Cc4ccc(Cl)cc4F)n3n2)n[nH]1 | 2.35 µM (active) |
| C[C@]1(CO)CN(c2cc(C(=O)Nc3ccc4c(c3)-c3c(c(C(N)=O)nn3-c3ccc(F)cc3)CC4)c(Cl)cn2)C[C@@]1(C)CO | 11.8 µM (active) |
| Clc1cccc(-c2nnnn2Cc2cccnc2)c1Cl | inactive |
| CN1CCN(c2ccc3nc(-c4c(N)c5c(F)cccc5[nH]c4=O)[nH]c3c2)CC1 | 5.9 µM (active) |
